Measurements as given in PubChem BioAssay AID590 (National Center for Advancing Translational Sciences (NCATS), 2007).
About 6,500 (11%) of roughly 59,000 compounds were called active. Inconclusive results (about 15%) are left out. No stated cut-off is given here; in the data, active means max dye-equivalent concentration above about 10 nM; inconclusive means mostly about 1.1 nM to 9.6 nM; inactive means weaker than that. The sample as a whole holds a higher share of actives than the screen did.

Assay: qHTS Assay for Spectroscopic Profiling in A350 Spectral Region
Settings: Compound autofluorescence, 340/450 nm, Alexa 350 dye-equivalents; hits give high values
From the text: NIH Molecular Libraries Screening Centers Network [MLSCN]
NIH Chemical Genomics Center [NCGC]
Occasionally, the artifactual effect may originate from the compounds own spectral or other biophysical properties which generally tend to track its assay concentration. Pre-screening/profiling the library with respect to the compounds spectral properties should help one exclude false positives early on. While the most informative fluorescent profiling data set is obtained by performing a full excitation and emission scan of each well by using a monochromator-based plate reader, such an approach is practical only on a very limited scale as scanning each well requires long time. An alternative approach, applied here, is to perform plate reader scans using selected excitation and emission wavelength pairs to generate a multidimensional relational database that correlates compound concentration and the respective relative fluorescence intensity at a given wavelength set. A standard curve of Alexa 350 (A 350) present on each plate as six-point concentration series, was used to compute a normalized fluorescence response, termed dye-equivalent concentration, for each compound at each concentration.
NCGC Assay Protocol Summary:
100 mM Tris buffer, pH 8.0
The wells in columns 1 through 4 of a Kalypsys polypropylene 1536-well compound plate were filled with standard solutions of fluorophore corresponding to the spectral region of interest. Solutions of A 350 were placed in the following wells: I1, J1: 3 mM, I2, J2: 300 uM, I3, J3: 30 uM, I4, J4: zero (DMSO), K1, L1: 3 uM, K2, L2: […], K3, L3: 300 nM, K4, L4: zero (DMSO).
Six uL of buffer were dispensed to 1536-well Greiner black plates. Compounds and dye standards (23 nL) were transferred via Kalypsys PinTool. The plates were incubated for 15 min at room temperature, and then read on ViewLux (Perkin-Elmer) High-throughput CCD imager using 340 nm and 450 nm excitation and emission filter set.
Keywords: NIH Roadmap, MLSCN, MLI, MLSMR, qHTS, NCGC, A350, A-350, Fluorescent Profiling.
With `Cc1cc(=O)oc(C)c1C(=O)NC1CC(C)(C)NC(C)(C)C1` the max dye-equivalent concentration was “inactive”. With `Fc1ccc(Cn2nnnc2C(c2cccs2)N2CCCCCC2)cc1` (configuration not stated) the max dye-equivalent concentration was “inactive”. For `CCOC(=O)CSc1nnc(CNC(=O)c2cccs2)n1-c1cc(OC)ccc1OC`, the max dye-equivalent concentration was “inactive”. For `CCCn1c(SCC(=O)Nc2c(C)cccc2C)nnc1C(C)C`, the max dye-equivalent concentration was “inactive”. For `Cc1onc(-c2ccccc2Cl)c1C(=O)NCCn1ccc2ccccc21`, the max dye-equivalent concentration was “inactive”. For `COc1ccccc1CNc1ccnc(-c2c(C)noc2C)n1`, the max dye-equivalent concentration was “inactive”. For `Cc1cc(C(=O)Nc2c(C)n(C)n(-c3ccccc3)c2=O)cs1`, the max dye-equivalent concentration was “inactive”. With `CCOc1ccc2nc(NC(=O)CSc3nc4c(c(=O)n(C)c(=O)n4C)n3CC)sc2c1` the max dye-equivalent concentration was “inactive”. In the case of `COc1cc2[nH]c(=S)n(CCN3CCCCC3C)c(=O)c2cc1OC` (configuration not stated), the max dye-equivalent concentration is reported as “inactive”. With `O=c1c2ccccc2nnn1CSc1nc2sc3c(c2c(=O)n1CC1CCCO1)CCC3` (configuration not stated) the max dye-equivalent concentration was “inactive”. With `CCCn1c(=O)c2[nH]c(C3CCCC3)nc2n(CCC)c1=O` the max dye-equivalent concentration was “inactive”. For `COC(=O)c1ccc(CSc2nncn2C)cc1`, the max dye-equivalent concentration was “inactive”. For `COc1cccc(-n2cc3c(c2-c2ccccc2)c(=O)n(C)c(=O)n3C)c1`, the max dye-equivalent concentration was 10 nM (active). For `CCn1ccnc1C[C@@H]1COc2ccccc2O1`, the max dye-equivalent concentration was “inactive”. With `N#CC(C(=O)c1ccc(S(=O)(=O)N2CCCCCC2)cc1)c1nc2ccccc2[nH]1` (configuration not stated) the max dye-equivalent concentration was 52 nM (active). For `CCN1CCCC1CNc1ncnc2c1[nH]c1ccc(F)cc12` (configuration not stated), the max dye-equivalent concentration was 14 nM (active). For `O=S(=O)(NCc1ccccc1Cl)c1cnc[nH]1`, the max dye-equivalent concentration was “inactive”. In the case of `COc1ccc(C(=O)NCc2cn3ccccc3n2)cc1`, the max dye-equivalent concentration is reported as “inactive”. In the case of `Cc1cccn2c(=O)c3cc(C#N)c(=NC(=O)c4cccnc4)n(CC4CCCO4)c3nc12` (configuration not stated), the max dye-equivalent concentration is reported as 4000 nM (active). In the case of `O=C(NC12CC3CC(CC(C3)C1)C2)N1CCCC(CO)C1` (configuration not stated), the max dye-equivalent concentration is reported as “inactive”. With `Cc1ccc2cc3cc(C(=O)N4CCCCCC4)oc3nc2c1` the max dye-equivalent concentration was 11 nM (active). With `CN1CCc2c(sc3c2c(NCc2ccco2)nc2nnnn23)C1` the max dye-equivalent concentration was 530 nM (active). In the case of `CCN(CC)C(=O)CSc1nnc(-c2cccc(OC)c2)o1`, the max dye-equivalent concentration is reported as “inactive”. For `N#CCSc1nc2ccccc2c(=O)n1-c1ccccc1`, the max dye-equivalent concentration was “inactive”. With `COCCNC(=O)c1snc2ccc(Cl)cc12` the max dye-equivalent concentration was 46 nM (active). With `Cc1cc(C)c2nc3c(c([C@H](O)[C@@H]4CCCCN4)c2c1)CC/C3=C/c1ccc(Cl)cc1` the max dye-equivalent concentration was “inactive”. For `C=C(Br)Cn1c(CCCC)nc2ccccc21`, the max dye-equivalent concentration was “inactive”. For `CCOc1ccccc1NC(=O)Nc1cc(OC)ccc1OC`, the max dye-equivalent concentration was “inactive”. In the case of `O=C(c1cccc2ccccc12)N1CCN(c2ccccc2F)CC1`, the max dye-equivalent concentration is reported as “inactive”. In the case of `O=C(CCCN1C(=O)C2C3C=CC(C3)C2C1=O)N1CCN(c2ccccc2)CC1` (configuration not stated), the max dye-equivalent concentration is reported as “inactive”. With `COc1cccc(Cn2c(=O)c(C)nc3cnc(Oc4ccccc4)nc32)c1` the max dye-equivalent concentration was “inactive”. In the case of `COc1ccc(N2CCN(C(=O)CSc3nnc4ncccn34)CC2)cc1`, the max dye-equivalent concentration is reported as “inactive”.
